A short description of assay [1]: NCI Yeast Anticancer Drug Screen. Data for the rad50 strain (AID 155).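 Further: 0% = growth of vehicle-only cultures of the same strain.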 Particulars: S. cerevisiae rad50 strain growth inhibition; at 50.0 µM; active compounds read high. A digest of the protocol:
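A DNA repair-deficient yeast mutant serves as the test organism; compound-induced growth inhibition is calculated against vehicle-treated cells.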

Assay [2] can be described thus: NCI Yeast Anticancer Drug Screen. Data for the mec2-1 strain (AID 157). Particulars: S. cerevisiae mec2-1 strain, at 50.0 µM, active compounds read high. Summed up:
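Growth inhibition is read against vehicle-treated controls after compound exposure of the mec2-1 yeast strain, which is defective in DNA damage repair or cell cycle control.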

The nature of assay [3]: NCI Yeast Anticancer Drug Screen. Data for the sgs1 mgt1 strain (AID 161).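 Further: 0% = growth of cultures given vehicle only.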 Particulars: S. cerevisiae sgs1 mgt1 strain, at 50.0 µM, active compounds read high. A digest of the protocol:
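Yeast cells carrying a defined DNA-repair defect were exposed to test compounds. Growth inhibition was measured relative to vehicle-treated controls.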

Assay [4] in a line: NCI Yeast Anticancer Drug Screen. Data for the cln2 rad14 strain (AID 165).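 Further: 0% = growth equal to vehicle treated cultures.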 Particulars: S. cerevisiae cln2 rad14 strain, at 50.0 µM, active compounds read high. Summed up: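 Growth inhibition, relative to vehicle-treated controls, is the read-out. The test organism is a yeast strain with defined genetic alterations, cln2 rad14.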
The nature of assay [5]: NCI Yeast Anticancer Drug Screen. Data for the bub3 strain (AID 167). The note with it: S. cerevisiae bub3 mutant strain, at 50.0 µM, active compounds read high. Summed up:
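Inhibition values come from growth of compound-treated mutant yeast normalised to vehicle-treated controls.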

Assay [6] in a line: NCI Yeast Anticancer Drug Screen. Data for the mlh1 rad18 strain (AID 175). Particulars: S. cerevisiae mlh1 rad18 strain growth inhibition; at 50.0 µM; active compounds read high. A digest of the protocol:
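Cells of a genetically altered yeast strain, deficient in DNA damage repair, were treated with compound. Their growth was then compared with that of vehicle-treated cultures to give inhibition.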

This is part of a sample that, as a whole, favours compounds with a hit. Of some 79,000 tested, about 15% had one in any assay. Unmarked numbers belong to inactive results. Calls of active or inactive are those of the source. No stated cut-off is given here; in the data, active means growth inhibition above about 70%; inactive means the rest.

The results in this text go back to PubChem BioAssay (NCI).

Consider `CC(=O)O.CC(=O)O.CC(=O)O.CC(=O)O.CC(=O)O.CC(=O)O.O.[Ti].[Ti]`, for which the growth inhibition in assay [1] is -6.65%; in assay [2] it was -23.8%; in assay [3] it was -23.6%; in assay [4], -4.2%; in assay [5] it was -10.1%; in assay [6], -34%.

As to `BrCCCCCCBr`, the growth inhibition in assay [1] is -5.65%; in assay [2], 5.8%; in assay [3] it was 3.25%; in assay [4], -29.3%; in assay [5], 5.6%; in assay [6], 5.4%.

Regarding `C(=C/[PH+](c1ccccc1)c1ccccc1)/[PH+](c1ccccc1)c1ccccc1.[C-]#[O+].[C-]#[O+].[C-]#[O+].[C-]#[O+].[C-]#[O+].[Mo+2].[Mo+4].[c-]1[c-][c-][cH-][c-]1.[c-]1[c-][c-][cH-][c-]1`, the growth inhibition in assay [1] was 91.6% (active); in assay [2], 93.5% (active); in assay [3], 93.5% (active); in assay [4], 92.2% (active); in assay [5], 92.9% (active); in assay [6], 91.2% (active).

As for `BrC(Br)c1cccc(C(Br)Br)c1`, the growth inhibition is 55.7% in assay [1]; 37.8% in assay [2]; 27.1% in assay [3]; 37.5% in assay [4]; 64% in assay [5]; 56.6% in assay [6].

For `C/C=C1/CN2CCC34C(=C(C(=O)OC)C1CC23)Nc1ccc(O)cc14` (centres undefined), the growth inhibition in assay [1] is 2.9%; in assay [2] it was 2.3%; in assay [3] it was 27.7%; in assay [4] it was -4.05%; in assay [5], 1.65%; in assay [6] it was -61%.

On to `COC(=O)C1=C(C)N2CCCOC2(C)C(C(=O)OC)C1c1cccc(Cl)c1` (centres undefined), for which the growth inhibition is 61.4% in assay [1]; 16.6% in assay [2]; 40.5% in assay [3]; 29.1% in assay [4]; 44.4% in assay [5]; 61.5% in assay [6].

Take `Nc1cc(S(=O)(=O)F)ccc1Cl`: the growth inhibition in assay [1] was 26.3%; in assay [2], 6.1%; in assay [3], 20.1%; in assay [4], 35.5%; in assay [5], 22.9%; in assay [6], 23.6%.

Turning to `O=c1cc(O)c2ccccc2o1`, the growth inhibition in assay [1] was 26.1%; in assay [2], -1.55%; in assay [3], -4.1%; in assay [4], 15.6%; in assay [5], -10.2%; in assay [6] it was 14.3%.

For `NCCCNCCCN`, the growth inhibition in assay [1] was 5.2%; in assay [2], -3.1%; in assay [3], -3.95%; in assay [4] it was -4.3%; in assay [5], 7.85%; in assay [6], -11.7%.

Consider `CCC[As](=O)(O)CC(C)C`, for which the growth inhibition in assay [1] is 3.2%; in assay [2], -2.8%; in assay [3], -4.9%; in assay [4], 13.2%; in assay [5] it was -0.4%; in assay [6], -3.75%.

On to `CCN(CCCl)c1cc(CN(C)C)cc(NC(=O)c2ccc(C(=O)Nc3ccccc3)cc2)c1`, for which the growth inhibition in assay [1] was 0.7%; in assay [2], -18.4%; in assay [3], 5%; in assay [4] it was 26.2%; in assay [5], 23.9%; in assay [6], 12.4%.

Consider `COc1cc2c(cc1O)C(=O)O[C@@H]1CC=C3CCN(C)[C@H]3[C@H]21`, for which the growth inhibition in assay [1] is 3.4%; in assay [2], 11.3%; in assay [3] it was -7.3%; in assay [4], 7.1%; in assay [5] it was -37.4%; in assay [6] it was 19.8%.

`O=[N+]([O-])O.[Ce]`: the growth inhibition is 13.3% in assay [1]; 3.35% in assay [2]; 17.9% in assay [3]; 5.8% in assay [4]; 24.6% in assay [5]; 4.15% in assay [6].

Regarding `COc1ccc2n[se]nc2c1`, the growth inhibition in assay [1] was 46.4%; in assay [2], 28.1%; in assay [3] it was 26.9%; in assay [4], 11.6%; in assay [5] it was 51.6%; in assay [6], 21%.

As to `CC(C)N(C(=O)SCC(Cl)=C(Cl)Cl)C(C)C`, the growth inhibition in assay [1] was -2.95%; in assay [2], -15.8%; in assay [3], -0.35%; in assay [4], -3.05%; in assay [5], -12.3%; in assay [6], 30%.

In the case of `Clc1ccc([As](c2ccc(Cl)cc2)c2ccc(Cl)cc2)cc1`, the growth inhibition was 77.5% (active) in assay [1]; 48.1% in assay [2]; 74.3% (active) in assay [3]; 13.7% in assay [4]; 30.5% in assay [5]; 48.4% in assay [6].

Turning to `O=P(OCCCCl)(OCCCCl)C(Cl)(Cl)Cl`, the growth inhibition in assay [1] was -0.45%; in assay [2], -5.65%; in assay [3] it was -5.2%; in assay [4], 6.85%; in assay [5] it was 13.7%; in assay [6], 2.15%.

Consider `COC(=O)C(CC(=O)N[N+](=O)[O-])NC(=O)C(CSC(c1ccccc1)(c1ccccc1)c1ccccc1)NC(=O)OCc1ccccc1` (centres undefined), for which the growth inhibition is -3.4% in assay [1]; 11.7% in assay [2]; -4.25% in assay [3]; -15.1% in assay [4]; -8.1% in assay [5]; 29.3% in assay [6].

For the molecule `OCC(O)C(O)C(O)C1C[O][Sb][O]1` (centres undefined), the growth inhibition in assay [1] was 0.85%; in assay [2], 3.6%; in assay [3], 7.85%; in assay [4] it was -11.2%; in assay [5], -2.85%; in assay [6], 8.2%.
